Calls of active or inactive are those of the source. Rule for the calls: active = hit-call score of the fitted dose curve at least 0.9, where 1 is the maximum; inactive = score below 0.9.

The term AC50 denotes the midpoint of the concentration-response curve, whichever way the signal moves.

Read-out in the assay: Potassium channel subfamily K member 1 (KCNK1), KCNK1 (gene 3775)
As to the kind of experiment: LTEA_HepaRG_KCNK1: Life Technologies and Expression Analysis (LTEA) Assay for Potassium channel subfamily K member 1 (KCNK1) using HepaRG (AID 2283511). Particulars: mRNA level, 48 h; actives raise or lower the signal. On the procedure:
LTEA_HepaRG is a cell based, multiplexed-readout assay that uses HepaRG, a human liver cell line, with measurements taken at 48 hours after chemical dosing on a 96-well plate.LTEA_HepaRG_KCNK1 is one of 102 assay component(s) measured in the LTEA HepaRG cell culture assay. It is a marker of Hyperplasia.Data from the assay component LTEA_HepaRG_KCNK1 was analyzed into 1 endpoint. This assay endpoint, LTEA_HepaRG_KCNK1, was analyzed with bidirectional fitting relative to DMSO as the negative control and baseline of activity. Using a type of inducible reporter, measures of mRNA induction for gain or loss-of-signal activity can be used to understand regulation of transcription factor activity. To generalize the intended target to other relatable targets, this assay endpoint is annotated to the ion channel intended target family, where the subfamily is potassium channel.
A total of 1060 chemcials from the ToxCast library were tested in eight-point concentration-response experiments. Cell culture and cytotoxicity assays were conducted at Thermo Fisher Scientific's Custom Services facility (Madison, WI). A single lot of human HepaRG cells (Thermo Fisher Scientific, Frederick, MD) was used for the cell culture experiments. 96-well format collagen type I coated plates of human HepaRG cells were prepared using established methods. Briefly, cryopreserved HepaRG cells were thawed, plated at a density of approximately 100,000 cells/well in HepaRG Thaw, Plate, and General Purpose media (HPRG770, Thermo Fisher Scientific), and incubated for 48 hours. 0.5% DMSO was selected as vehicle control to balance the requisite need of DMSO in HepaRG cultures to maintain differentiation (for example, baseline metabolism, proportions of hepatocytes vs. cholangiocytes), while enabling further hepatic receptor pathway activation (for example, PXR and CAR) in response to chemical exposure. 48 hours after plating, the culture medium was replaced with HepaRG Serum-Free Incudtion Media. Cells were exposed to each test chemical in duplicate and maintained in CO2 incubators for another 48 hours. Chemical plates were thawed to room temperature and 200x concentrations of treatment groups were prepared. 8-point conentration-reponse curves were made with the highest exposure at 100 uM, followed by half-log dilutions, all in 0.5% DMSO. Each test plate contained variouse controls, induction positive controls (1mM phenobarbital), cytotoxicity positive controls ([…] aflatoxin B1), vehicle controls (0.5% DMSO), and total lysis controls (0.5% DMSO). Cell morphology images were taken using an Essen IncuCyte FLR automated microscope, with six 96-well plates imaged in about 24 minutes. Images were captured and exported and JPEG files. Spent culture media was transfered to black-well plates for the LDH assay, and remaining media was sorted at -80 C for later use. Cells were treated with RLT buffer and frozen until shipped for gene expression analysis. Total RNA was isolated from the cell suspension in 75 uL of Buffer RLT (Qiagen, Germantown, MD 20874) by Quintiles/Expression Analysis (Durham, NC) using a custom isolation procedure. Total RNA from each plate well was transferred to a preamplification plate. Fluidigm's 96.96 Dynamic ArrayTM (Fluidigm, Amsterdam, the Netherlands) technology was used for gene expression analyses by quantitative reverse transcription polymerase chain reaction (qRT-PCR, performed by Quintiles/Expression Analysis, Durham, NC)89. Standard TaqManTM Assays (Applied Biosystems/ThermoFisher Scientific, Foster City, CA) were used to assess the expression of 93 genes selected based on their selectivity and sensitivity to important hepatic receptors known to be modulated by environmental chemicals; importance in human hepatocyte functionality; and hepatotoxicity. […]
`O=[N+]([O-])c1ccc(O)cc1`: the molecule was called inactive. For the molecule `OC1CCC(C2CCCCC2)CC1` (stereo not given), the result was inactive. For `CC(C)(C)CC(C)(C)c1ccc(O)c(-n2nc3ccccc3n2)c1`, the outcome was inactive. `O=C(OCCOCCOC(=O)c1ccccc1)c1ccccc1`: the result was inactive.

In the case of `CCCCCCCCCCCCN1CCCC1=O`, the molecule was called inactive.

As for `NC(=O)N(O)[C@@H]1C=C[C@H](Oc2cccc(Oc3ccc(F)cc3)c2)C1`, the AC50 is 35.5 µM (active). In the case of `CCCCCCCCOC(=O)CCCCCCCCC(=O)OCCCCCCCC`, the molecule was called inactive. For `CCCCC(CC)COC(=O)CCCCC(=O)OCC(CC)CCCC` (stereo not given), the call was inactive. For `CC(O)CO` (stereo not given), the molecule was classed as inactive.

Regarding `c1ccc2c(c1)Cc1ccccc1-2`, the call was inactive. Turning to `CC#C[C@]1(O)CC[C@H]2[C@@H]3CCC4=CC(=O)CCC4=C3[C@@H](c3ccc(N(C)C)cc3)C[C@@]21C`, the AC50 is 69 µM (active). Take `CN1CCC[C@H]1c1cccnc1`: the molecule was called inactive. Same read-out and setting: in the case of `COc1ccc([N+](=O)[O-])cc1N` it was “inactive”; in that of `CCCCOCCO`, “inactive”. Still for that read-out and setting: in the case of `CN(C)C=O` it was “inactive”. As for `CCC(C)(C)C1CCC(O)CC1` (stereo not given), the outcome was inactive. In the case of `COCC(C)O` (stereo not given), the result was inactive. Take `N#C[C@@H]1CC(F)(F)CN1C(=O)CNC1CC2CCC(C1)N2c1ncccn1` (stereo not given in full): the call was inactive. On to `OCCC(F)(F)C(F)(F)C(F)(F)C(F)(F)C(F)(F)C(F)(F)C(F)(F)C(F)(F)F`, for which the result was inactive.

On to `CCOC(=O)CC(O)(CC(=O)OCC)C(=O)OCC`, for which the molecule was classed as inactive. Still for that read-out and setting: in the case of `CC[C@H](C)[C@@H](C(=O)O)n1sc2ccccc2c1=O` it was “inactive”. On to `O=C(O)c1ccccc1C(c1ccc(O)cc1)c1ccc(O)cc1`, for which the molecule was classed as inactive. Same read-out and setting: in the case of `ClC1=C(Cl)C(Cl)(Cl)C(Cl)=C1Cl` it was “inactive”. On to `CCc1nn(C2CCCCC2)c2cc(C3(C#N)CCC(C(=O)O)CC3)ccc12` (stereo not given), for which the AC50 is 13.1 µM (active). Take `OC1CCCCC1`: the molecule was called inactive. As for `OCCC(F)(F)C(F)(F)C(F)(F)C(F)(F)C(F)(F)C(F)(F)F`, the result was inactive. Take `CCCCCCCCCCCCCCCS(=O)(=O)Oc1ccccc1`: the molecule was classed as inactive. Turning to `C#C[C@]1(O)CC[C@H]2[C@@H]3CCC4=CC(=O)CC[C@@H]4[C@H]3CC[C@@]21C`, the result was inactive. `CCc1ccc(CCOc2ccc(CC3SC(=O)NC3=O)cc2)nc1` (stereo not given): the outcome was inactive. Take `Nc1cccc2c(N)cccc12`: the call was inactive. Consider `Oc1cc2ccccc2c2ccccc12`, for which the molecule was classed as inactive. Take `Oc1cccc(O)c1`: the result was inactive. Consider `NC(=O)N1C(=O)C(C(=O)c2cc(Cl)cs2)c2cc(F)c(Cl)cc21` (stereo not given), for which the AC50 is 29.1 µM (active).

Take `CCCCCCCCC(=O)O`: the call was inactive.

Turning to `Cc1cc(C)c(O)c(C)c1`, the molecule was classed as inactive. With `COC(=O)CCCCC(=O)OC`, the molecule was classed as inactive. `CCC(=C(c1ccc(O)cc1)c1ccc(OCCN(C)C)cc1)c1ccccc1`: the molecule was classed as inactive. As for `CCCCC(CC)COC(=O)CCCCC(=O)OCc1ccccc1` (stereo not given), the outcome was inactive. For `CC[C@H](c1ccc(O)cc1)[C@@H](CC)c1ccc(O)cc1`, the call was inactive. On to `CC(C)CCCCCCOC(=O)CCCCC(=O)OCCCCCCC(C)C`, for which the molecule was classed as inactive.

The record behind these values is PubChem BioAssay (EPA / NIEHS).
